Test results: the supplement of paper PMC11732987, “Enantioselective OTUD7B fragment discovery through chemoproteomics screening and high-throughput optimisation” (Communications Chemistry, 2025)

target: T1, UniProt Q5T2D3; assay: log2 ratio of Biotin-Ahx-Ub-VS probe labelling (fragment/DMSO); higher = less target engagement (more negative = stronger competition), active = hit call of the paper (q ≤ 0.05, log2 ratio ≤ -1); settings: compound concentration: 200 uM; treatment time: 3 h
T1 sequence (whole entry): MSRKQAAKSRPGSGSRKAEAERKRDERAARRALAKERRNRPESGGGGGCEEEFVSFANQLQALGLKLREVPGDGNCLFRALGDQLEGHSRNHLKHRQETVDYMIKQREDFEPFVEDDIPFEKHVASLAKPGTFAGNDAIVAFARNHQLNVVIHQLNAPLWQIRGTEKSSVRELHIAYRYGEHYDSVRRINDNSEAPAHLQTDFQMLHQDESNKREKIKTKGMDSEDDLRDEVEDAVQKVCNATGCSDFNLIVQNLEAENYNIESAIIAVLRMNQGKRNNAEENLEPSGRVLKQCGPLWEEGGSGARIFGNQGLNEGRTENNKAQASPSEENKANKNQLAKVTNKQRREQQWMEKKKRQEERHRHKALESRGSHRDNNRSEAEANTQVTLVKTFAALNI
How it was run: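 HEK293T lysate in Tris/CHAPS/IGEPAL buffer with protease inhibitors (495 µg per sample) was given fragment at 200 µM or vehicle for 3 h, in triplicate. It then received Biotin-Ahx-Ub-VS at 0.5 µM final for 1 h. Labelled DUBs were NeutrAvidin-enriched, digested with LysC and trypsin, and run by diaPASEF LC-MS/MS. Values are average log2 fragment/vehicle ratios by unpaired t-test on global-median-normalised Spectronaut quantities of proteins with ≥2 unique peptides.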

log2 ratio of Biotin-Ahx-Ub-VS probe labelling, inactive:
CNC(=O)C1(NC(=O)CCl)CCCCC1 -0.364
Cl.O=C(CCl)N1CCC(n2nc3ccccc3n2)CC1 -0.193
N#Cc1ccccc1N1CCN(C(=O)CCl)CC1 -0.687
O=C(CCl)NC(Cn1ccccc1=O)c1ccccc1 (centres undefined) 0.0727
O=C(CCl)N1CC=C(c2c[nH]c3ccccc23)CC1 -0.405
O=C(CCl)NC1CCC(C(F)(F)F)CC1 (centres undefined) -0.211
Cc1ccc2nnc(CNC(=O)CCl)n2c1 -0.119
Cl.Cn1nccc1C(NC(=O)CCl)c1ccccc1 (centres undefined) -0.172
O=C(CCl)Nc1ccc(F)cc1F -0.334
Cc1n[nH]c2c1CN(C(=O)CCl)CC2 -0.696
O=C(CCl)N1CCOC2(CCC2)CC1 -0.0132
CC(NC(=O)CCl)c1cccc(Cl)c1 (centres undefined) -0.271
O=C(CCl)NCC1(c2ccccc2)CC1 -0.0752
CC1(NC(=O)CCl)CCS(=O)(=O)C1 (centres undefined) -0.858
Cc1cccn2cc(CCNC(=O)CCl)nc12.Cl -0.0486
CN(CCc1ncc(Br)cn1)C(=O)CCl.Cl -0.508
O=C(CCl)N1CCCCC12CCOCC2 -0.414
Cl.O=C(CN1CCN(C(=O)CCl)CC1)Nc1ccc(F)cc1 -0.013
O=C(CCl)NCCc1ccc2c(c1)OCCO2 -0.249
O=C(CCl)NC1(c2ccc3c(c2)OCCO3)CCCC1 -0.339
COCC[C@@H](NC(=O)CCl)c1ccccc1 -0.0591
CC(NC(=O)CCl)c1ccc2[nH]ncc2c1 (centres undefined) -0.26
Cl.Cn1ncc2c1CC(NC(=O)CCl)CC2 (centres undefined) -0.0643
CCC1c2ccsc2CCN1C(=O)CCl (centres undefined) -0.0335
Cc1cccnc1NC(=O)C1CCN(C(=O)CCl)CC1.Cl -0.408
O=C(CCl)N1CCCC2CCCCC21 (centres undefined) -0.0557
Cl.Cn1cnc2cc(CNC(=O)CCl)ccc21 -0.0728
Cl.Cn1c(CNC(=O)CCl)nc2cccnc21 -0.354
N#Cc1ccc(Cl)cc1NC(=O)CCl -0.0728
CN(C(=O)CCl)c1nc2ccccc2s1 -0.0566
Cc1n[nH]c(=O)c2c(NC(=O)CCl)oc(C)c12 -0.674
CC(=O)Nc1ccc(NC(=O)CCl)cc1 -0.228
O=C(CCl)N1CCOC2(CCC2)C1 0.00991
Cl.O=C(CCl)N1CCc2ncncc2C1 -0.274
